Experiment [1] can be described thus: Nrf2 qHTS screen for inhibitors: Validation (AID 493153; active = well fitted inhibition curve with a large enough effect in the main read-out, with a control signal flat, not every such curve was filed as active). As to conditions: viability change: measured here: cytotoxicity max response. Put shortly:
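Luminescence from an ARE-firefly luciferase reporter in A549 cells gives Nrf2 inhibition; an earlier CellTiter-Fluor fluorescent read flags cytotoxicity. Cells in 5% FBS OPTI-MEM received compound dilution series for 18-24 h at 37°C.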
In general terms: Quantitative high-throughput screening tests each substance at several concentrations.

Experiment [2] can be described thus: qHTS for Inhibitors of Cell Surface uPA Generation: Validation Assay (AID 493164). Note: 0% is about no effect. Put shortly: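 RAW 264.7 cells (4000/well) were plated overnight, then exposed for 18 h at 37 C, 5% CO2 to compounds in a 7-point 1:5 titration (2.45 nM–38.3 uM final). Intracellular ATP was read by ATP-Lite luminescence.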
For experiment [3], the target named is Galactokinase (Homo sapiens) (UniProt P51570). As to the kind of experiment: qHTS Validation Assay for Inhibitors of Human Galactokinase (GALK) (AID 493189). Note: 0% is about no effect. In a few lines: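 5 nM GALK / 100 uM galactose / 35 uM ATP, 20 mM HEPES pH8.0, 5 mM MgCl2, 60 mM NaCl, 1 mM DTT, 0.01% BSA (final). RT 1 h; Kinase-Glo Plus luminescence.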
Experiment [4] is described as follows: Validation screen for small molecules that induce DNA re-replication in SW480 colon adenocarcinoma cells (AID 504364). Note: 0% is about no effect. Put shortly: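 250 cells/well; compound pinned in; 48 hr, 37 C, 5% CO2; Hoechst added, 40 min; nuclear fluorescence imaged, 405 ex / 500-530 em; re-replication scored as increase in high-intensity nuclei.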
Experiment [5] addresses Peptidyl-prolyl cis-trans isomerase NIMA-interacting 1 (Homo sapiens) (UniProt Q13526). Put plainly: qHTS Validation Assay to Find Inhibitors of Pin1 (AID 504536; active = well fitted inhibition curve with a large enough effect in the polarisation, with a control signal flat, not every such curve was filed as active; the % refers to the polarisation;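 note: 0% = full Pin1 enzyme wells and -100% = no-enzyme wells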). From the text:
(§1) NIH Molecular Libraries Probe Production Network [MLPCN]
(§2) NIH Chemical Genomics Center [NCGC]
The unique chemical properties of Pro allow for the adoption of two completely distinct amide bond conformations (cis and trans). Peptidyl-prolyl cis/trans isomerases (PPIases) are evolutionary conserved enzymes that catalyze cis/trans isomerization of peptidyl-prolyl peptide bonds. Distinct from all other PPIases such as cyclophilins and FK506-binding proteins (FKBPs), Pin1 binds a subset of phos.Ser/Thr-Pro-containing proteins using its protein-targeting WW domain and isomerizes only specific phos.Ser/Thr-Pro bonds, which cannot be effectively catalyzed by other known PPIases. […]
The goal of this screen is to find small-molecule inhibitors of Pin1 using a fluorescence polarization competition assay. […]
Pin1 (0.6 uM) was dispensed into black, solid 1536-well plates at 2 uL/well in 10 mM HEPES (pH 7.5), 10 mM NaCl, 0.01% Tween20, 1 mM DTT, and 1% glycerol. […] The plates were measured on a ViewLux plate reader for fluorescence polarization signal using a 480/20 nM nm excitation filter and 540/25 nM nm S and P emission filters with a 20 second exposure. The %Activity was determined from the corrected fluorescence polarization values. […]
Concentration-response curves were fitted to the signals arising from the resulting fluorescence polarization. […]

Experiment [6] deals with Phosphoglycerate kinase, glycosomal (Trypanosoma brucei brucei) (UniProt P07378). Put plainly: qHTS Validation Assay to Find Inhibitors of Phosphoglycerate Kinase (AID 504547).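 Note: control wells lack PGK and mark full inhibition.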 In a few lines: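 Substrate/PGK mix plus compound; reaction started with GAPDH (100nM final) to form 1,3-BPG; 60 min RT; Kinase-Glo Plus 10 min; luminescence. TEA 100mM pH 7.6, MgCl2 5mM, Tween-20 0.01%.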

Experiment [7] has as its target phosphoglycerate mutase (Leishmania major) (UniProt Q4Q090). As to the kind of experiment: qHTS Validation Assay to Find Inhibitors of Phosphoglycerate Mutase (AID 504548). Note: series mostly up to about 58 µM; % is set by controls: 0 for no effect and ±100 for the full control effect. In a few lines: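 Lm PGAM 1.25nM final; 100 mM TEA pH 7.6, 5 mM MgCl2, 0.01% Tween-20; 45 min RT; Kinase-GloPlus, 10 min; end-point luminescence. Enzyme-free wells as negative controls.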
Experiment [8] addresses Ubiquitin carboxyl-terminal hydrolase 1 (Homo sapiens) (UniProt O94782). Put plainly: Inhibitors of USP1/UAF1: Pilot qHTS (AID 504865). Note: nearly all actives have a fitted effect of over 35% in size. Note: potency is the fitted concentration of half-maximal effect.
Text: Deubiquitinating enzymes (DUBs) are a class of enzymes that can cleave isopeptide bond formed between the C-terminal carboxylate of ubiquitin and a lysine side-chain amino group on the target protein. Among them, ubiquitin specific proteases (USPs) constitute the largest DUB family. Human USPs are emerging as promising targets for pharmacological intervention because of their connection to a number of human diseases, including prostate, colon and breast cancer (1, 2), pediatric acute lymphoblastic leukemia (3), and familial cylindromatosis (4). The advantage of inhibiting USPs lies in the potential specificity of therapeutic intervention that can lead to better efficacy and reduce nonspecific side effects.
In a collaboration between the University of Delaware and the NIH Chemical Genomics Center, a high-throughput screen assay was developed to screen for USP1/UAF1 inhibitors. This miniaturized assay has a fluorescent read-out and is used to screen the NIH Molecular Libraries Small Molecule Repository (MLSMR) in order to identify a small molecule that inhibits USP1.
as §2
NIH Molecular Libraries Probe Centers Network [MLPCN]
Assay Submitter (PI): Zhihao Zhuang, University of Delaware
1. Priolo, C., et al. (2006) The isopeptidase USP2a protects human prostate cancer from apoptosis. Cancer Res 66, 8625-8632
2. Popov, N., et al. (2007) The ubiquitin-specific protease USP28 is required for MYC stability. Nat Cell Biol 9, 765-774
3. De Pitta, C., et al. (2005) A leukemia-enriched cDNA microarray platform identifies new transcripts with relevance to the biology of pediatric acute lymphoblastic leukemia. Haematologica 90, 890-898
4. Kovalenko, A., et al. (2003) The tumour suppressor CYLD negatively regulates NF-kappaB signalling by deubiquitination. Nature 424, 801-805
3 microliters of reagents (buffer in columns 3 and 4 as negative control and 1nM USP1/UAF1 complex in columns 1, 2, and 5-48) are dispensed into Greiner black solid bottom 1536-well assay plates. Compounds are then transferred via Kalypsys pin tool equipped with 1536-pin array (10nl slotted pins, V&P Scientific, San Diego, CA). Following an incubation step of 15 min at room temperature, 1ul of Ub-Rho substrate (150nM final concentration) is added to initiate the reaction. The plates are immediately centrifuged at 1000 rpm for 15 seconds, and subsequently transferred to a ViewLux high-throughput CCD imager (PerkinElmer) wherein kinetic measurements of fluorescence are acquired using 480 nm excitation/540 nm emission filter set (6 reads every 60 seconds, see Table 1). All reagents are diluted in an assay buffer consisting of 50mM HEPES (pH 7.8), 0.5mM EDTA, 0.1 mg/ml BSA, 1mM TCEP, and 0.01% Tween-20.

Experiment [9] deals with ATPase family AAA domain-containing protein 5 (Homo sapiens) (UniProt Q96QE3). As to the kind of experiment: Validation screen for small molecules that inhibit ELG1-dependent DNA repair in human embryonic kidney (HEK293T) cells expressing luciferase-tagged ELG1 (AID 493107).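 Note: cells co-treated with the DNA-damaging agent 5-fluorouridine alongside compound; series mostly up to about 46 µM; % is set by controls: 0 for no effect and ±100 for the full control effect; inhibitors lower the ELG1-luciferase luminescence signal; nearly all actives have a fitted effect of over 70% in size.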
Text: as §1, §2
Assay Provider: Kyungjae Myung, NHGRI, NIH
Keywords: MLPCN, qHTS, NCGC, genotoxicity, cancer
Cancer cells divide rapidly compared to normal cells in the body. During cell division, cancer cells need to duplicate their genome by DNA replication. The failure of genome duplication leads to cancer cells' death. Therefore, inhibitors of DNA replication could specifically kill cancer cells. Based on this concept, many chemotherapeutic agents were developed and have been used to treat cancer patients. However, there are a limited number of agents available in the clinical setting, and some of those that do exist have low efficacy and severe side effects. Therefore, if we can find the compounds that effectively block DNA replication either by directly damaging DNA or by inhibiting other cellular mechanisms, the options for cancer treatment will be broadened. With this in mind, we developed a quantitative high-throughput ELG1-luciferase reporter gene assay. […]
For genotoxicity screening, 2,000 cells in 4 uL/well were dispensed into white, solid-bottom 1536-well plates using a solenoid-based dispenser. […] 5 ul ONE-Glo (Promega) was then added to each plate and following a 30 min incubation at room temperature, luciferase activity was quantified on a ViewLux CCD-based plate reader.

Experiment [10] concerns the target Thyrotropin-releasing hormone receptor (Homo sapiens) (UniProt P34981). Put plainly: qHTS for Small Molecule Agonists and Allosteric Enhancers of Human TRH Receptor: Validation Screen for Agonists (AID 493127;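 active = calcium activation more than 3 SD above the typical response in the agonist read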;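 note: intracellular calcium rise by fluo-8 fluorescence before TRH EC20 addition; 0% is about no effect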). As to conditions: TRH receptor agonist cell assay; at 2 µM; stronger effect = higher value. In a few lines: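 Cells 2000/well, 10% FCS, 18 h 33.5C/5% CO2 → fluo-8 Ca dye, RT 30 min–1.5 h → FDSS baseline 10 × 1 s → compound added → 230 cycles (1 s/cycle) agonist mode. TRH controls.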

Molecules are shown by their SMILES. Inconclusive results are not listed. Active and inactive are the calls of the source. Unless noted, calls come from the whole dose curve; as a rule, active = well fitted curve in the direction sought with a large enough effect; inconclusive = small, poorly fitted or top-dose-only effect, or another doubt; inactive = no such curve, though single readings can be large; an effect the other way counts as inactive or inconclusive.

Sequence of Ubiquitin carboxyl-terminal hydrolase 1 (Homo sapiens) (O94782 whole entry, looked up): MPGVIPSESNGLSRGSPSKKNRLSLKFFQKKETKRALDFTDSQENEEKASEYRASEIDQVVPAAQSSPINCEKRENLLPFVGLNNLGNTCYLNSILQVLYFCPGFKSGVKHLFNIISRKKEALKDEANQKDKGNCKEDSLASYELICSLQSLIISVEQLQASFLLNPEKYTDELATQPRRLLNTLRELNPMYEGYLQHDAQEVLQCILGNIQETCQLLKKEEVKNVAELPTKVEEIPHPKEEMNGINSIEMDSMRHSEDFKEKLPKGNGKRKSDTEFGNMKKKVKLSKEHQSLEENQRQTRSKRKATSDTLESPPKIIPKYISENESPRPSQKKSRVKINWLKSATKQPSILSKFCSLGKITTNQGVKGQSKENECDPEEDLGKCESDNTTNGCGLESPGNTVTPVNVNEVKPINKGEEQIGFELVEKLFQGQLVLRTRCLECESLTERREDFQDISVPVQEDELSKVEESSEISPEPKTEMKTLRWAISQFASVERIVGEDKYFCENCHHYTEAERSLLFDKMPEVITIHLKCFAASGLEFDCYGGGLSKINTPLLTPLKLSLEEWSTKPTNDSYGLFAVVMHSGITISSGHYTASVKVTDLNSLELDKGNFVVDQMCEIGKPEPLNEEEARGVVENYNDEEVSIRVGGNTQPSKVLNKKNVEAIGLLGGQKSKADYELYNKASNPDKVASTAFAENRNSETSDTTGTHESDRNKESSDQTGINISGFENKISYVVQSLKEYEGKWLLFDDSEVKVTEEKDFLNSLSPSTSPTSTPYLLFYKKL
Sequence of Galactokinase (Homo sapiens) (P51570 whole entry, looked up): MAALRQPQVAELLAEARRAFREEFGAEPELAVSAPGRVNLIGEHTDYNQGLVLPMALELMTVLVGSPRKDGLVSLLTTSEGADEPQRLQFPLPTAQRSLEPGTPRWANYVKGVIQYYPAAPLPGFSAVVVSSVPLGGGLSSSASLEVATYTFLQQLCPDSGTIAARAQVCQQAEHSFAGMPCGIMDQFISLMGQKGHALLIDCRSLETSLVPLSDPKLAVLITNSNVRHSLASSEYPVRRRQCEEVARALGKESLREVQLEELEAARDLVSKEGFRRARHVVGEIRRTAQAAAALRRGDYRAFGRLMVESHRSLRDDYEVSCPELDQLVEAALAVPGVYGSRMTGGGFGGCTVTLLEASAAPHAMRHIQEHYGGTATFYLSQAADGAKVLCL
Sequence of phosphoglycerate mutase (Leishmania major) (Q4Q090 1-553): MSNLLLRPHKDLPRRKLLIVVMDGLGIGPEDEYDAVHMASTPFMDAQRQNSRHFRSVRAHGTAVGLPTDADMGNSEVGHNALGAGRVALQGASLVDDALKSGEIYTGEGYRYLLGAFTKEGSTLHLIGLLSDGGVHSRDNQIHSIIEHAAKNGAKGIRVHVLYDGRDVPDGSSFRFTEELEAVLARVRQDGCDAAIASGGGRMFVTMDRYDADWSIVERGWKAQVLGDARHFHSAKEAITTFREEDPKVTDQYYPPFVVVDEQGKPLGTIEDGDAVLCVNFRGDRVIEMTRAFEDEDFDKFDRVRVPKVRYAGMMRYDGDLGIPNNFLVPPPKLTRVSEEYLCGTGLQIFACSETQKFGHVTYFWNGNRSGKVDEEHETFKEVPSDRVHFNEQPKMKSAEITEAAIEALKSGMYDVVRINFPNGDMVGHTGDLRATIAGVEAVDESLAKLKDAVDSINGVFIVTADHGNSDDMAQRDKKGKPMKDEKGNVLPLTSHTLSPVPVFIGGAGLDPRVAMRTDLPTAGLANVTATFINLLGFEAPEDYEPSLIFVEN
Sequence of Peptidyl-prolyl cis-trans isomerase NIMA-interacting 1 (Homo sapiens) (Q13526 whole entry, looked up): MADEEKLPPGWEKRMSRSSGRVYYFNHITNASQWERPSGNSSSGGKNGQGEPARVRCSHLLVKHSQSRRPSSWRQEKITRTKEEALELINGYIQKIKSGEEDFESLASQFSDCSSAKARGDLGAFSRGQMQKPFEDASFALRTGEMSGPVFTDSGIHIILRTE
Sequence of Phosphoglycerate kinase, glycosomal (Trypanosoma brucei brucei) (P07378 whole entry, looked up): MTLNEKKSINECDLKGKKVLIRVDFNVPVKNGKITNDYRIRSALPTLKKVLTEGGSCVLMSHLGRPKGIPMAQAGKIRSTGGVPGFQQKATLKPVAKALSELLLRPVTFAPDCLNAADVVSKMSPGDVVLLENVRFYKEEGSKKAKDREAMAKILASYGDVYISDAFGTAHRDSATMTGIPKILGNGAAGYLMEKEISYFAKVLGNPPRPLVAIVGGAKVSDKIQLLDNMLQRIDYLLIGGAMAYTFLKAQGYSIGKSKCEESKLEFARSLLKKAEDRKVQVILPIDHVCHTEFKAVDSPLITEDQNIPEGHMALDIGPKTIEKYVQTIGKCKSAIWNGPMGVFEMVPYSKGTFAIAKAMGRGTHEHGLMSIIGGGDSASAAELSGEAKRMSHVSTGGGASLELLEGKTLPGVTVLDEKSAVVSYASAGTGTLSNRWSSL
Sequence of Thyrotropin-releasing hormone receptor (Homo sapiens) (P34981 whole entry, looked up): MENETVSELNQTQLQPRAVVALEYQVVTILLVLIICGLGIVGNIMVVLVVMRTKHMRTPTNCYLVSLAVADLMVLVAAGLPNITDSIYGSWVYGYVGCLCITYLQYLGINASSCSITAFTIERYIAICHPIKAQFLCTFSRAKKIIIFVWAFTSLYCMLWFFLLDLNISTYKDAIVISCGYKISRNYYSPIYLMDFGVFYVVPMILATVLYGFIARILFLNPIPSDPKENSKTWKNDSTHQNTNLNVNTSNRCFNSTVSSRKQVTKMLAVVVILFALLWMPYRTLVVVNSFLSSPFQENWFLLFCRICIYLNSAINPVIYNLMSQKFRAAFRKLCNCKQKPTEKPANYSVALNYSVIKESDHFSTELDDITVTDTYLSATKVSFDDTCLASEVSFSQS
Sequence of ATPase family AAA domain-containing protein 5 (Homo sapiens) (Q96QE3 whole entry, looked up, the tested form may be a part): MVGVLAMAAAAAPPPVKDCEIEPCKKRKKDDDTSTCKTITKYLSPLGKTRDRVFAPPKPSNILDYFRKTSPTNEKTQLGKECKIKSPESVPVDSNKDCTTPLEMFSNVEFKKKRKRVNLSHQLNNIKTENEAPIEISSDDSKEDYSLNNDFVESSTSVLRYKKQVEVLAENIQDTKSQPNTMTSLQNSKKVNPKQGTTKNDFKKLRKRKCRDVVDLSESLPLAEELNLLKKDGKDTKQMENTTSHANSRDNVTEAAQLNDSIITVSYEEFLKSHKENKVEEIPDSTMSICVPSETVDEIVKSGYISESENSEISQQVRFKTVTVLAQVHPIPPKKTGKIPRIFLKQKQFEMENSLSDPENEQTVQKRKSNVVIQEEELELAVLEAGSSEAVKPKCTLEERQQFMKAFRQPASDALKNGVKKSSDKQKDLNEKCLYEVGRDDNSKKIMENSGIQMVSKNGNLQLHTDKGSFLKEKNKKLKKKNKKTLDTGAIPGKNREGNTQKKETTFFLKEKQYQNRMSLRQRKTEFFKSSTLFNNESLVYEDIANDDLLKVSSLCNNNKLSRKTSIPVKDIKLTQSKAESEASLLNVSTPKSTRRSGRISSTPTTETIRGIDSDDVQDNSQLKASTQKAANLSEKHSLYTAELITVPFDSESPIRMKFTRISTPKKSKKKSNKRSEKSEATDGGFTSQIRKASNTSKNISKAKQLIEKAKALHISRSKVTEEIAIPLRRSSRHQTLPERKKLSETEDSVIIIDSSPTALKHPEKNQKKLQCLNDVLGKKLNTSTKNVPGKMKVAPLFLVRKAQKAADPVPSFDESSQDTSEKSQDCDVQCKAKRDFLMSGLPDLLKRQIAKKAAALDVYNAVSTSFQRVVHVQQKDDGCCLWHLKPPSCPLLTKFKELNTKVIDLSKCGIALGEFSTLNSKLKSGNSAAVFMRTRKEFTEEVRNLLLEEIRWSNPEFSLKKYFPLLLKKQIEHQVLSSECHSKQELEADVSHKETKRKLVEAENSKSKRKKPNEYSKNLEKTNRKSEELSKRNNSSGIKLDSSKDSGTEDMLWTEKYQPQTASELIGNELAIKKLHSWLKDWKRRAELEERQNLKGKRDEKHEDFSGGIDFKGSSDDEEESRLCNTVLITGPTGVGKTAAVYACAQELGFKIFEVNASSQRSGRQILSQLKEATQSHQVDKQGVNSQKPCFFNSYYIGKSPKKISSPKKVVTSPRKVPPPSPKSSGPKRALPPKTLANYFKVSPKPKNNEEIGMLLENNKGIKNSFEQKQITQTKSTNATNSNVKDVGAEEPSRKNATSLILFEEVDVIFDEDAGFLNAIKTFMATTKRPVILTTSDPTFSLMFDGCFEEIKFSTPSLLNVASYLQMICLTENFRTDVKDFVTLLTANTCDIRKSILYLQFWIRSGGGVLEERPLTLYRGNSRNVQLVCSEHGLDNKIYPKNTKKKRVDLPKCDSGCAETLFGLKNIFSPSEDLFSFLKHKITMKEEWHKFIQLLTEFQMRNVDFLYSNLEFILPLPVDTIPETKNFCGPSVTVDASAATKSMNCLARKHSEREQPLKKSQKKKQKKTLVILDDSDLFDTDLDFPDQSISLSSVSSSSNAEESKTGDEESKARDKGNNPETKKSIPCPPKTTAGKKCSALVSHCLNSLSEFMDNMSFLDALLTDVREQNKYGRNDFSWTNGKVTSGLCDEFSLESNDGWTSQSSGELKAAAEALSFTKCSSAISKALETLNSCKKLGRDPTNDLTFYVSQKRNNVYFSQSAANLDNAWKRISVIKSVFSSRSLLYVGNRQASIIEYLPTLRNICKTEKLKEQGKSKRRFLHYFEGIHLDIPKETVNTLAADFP

On to `CN[C@H]1CC[C@@H](c2ccc(Cl)c(Cl)c2)c2ccccc21`, for which the call in experiment [1], in experiment [2], in [3], in experiment [4], in experiment [5] and in experiment [6] was inactive. Also, the molecule was classed as inactive in [7]. Also, in experiment [1], the viability change worked out at 1.73%. In addition, the Potency entry in experiment [8] was “inactive”.

Turning to `CN(C)CCCn1cc(C2=C(c3c[nH]c4ccccc34)C(=O)NC2=O)c2ccccc21`, in [8], the Potency was 50.1 µM (active).

Consider `NCCCC(=O)O`, for which the outcome in [9], in [1], in experiment [2], in experiment [3], in experiment [4] and in [5] was inactive. Also, the call in experiment [6] and in experiment [7] was inactive. Moreover, in experiment [10], the activation is -0.125% (inactive). This molecule also came in with a viability change in experiment [1] of 14.4%. Moreover, the Potency result in experiment [8] is “inactive”.

Turning to `O=C(O)CC(O)(CC(=O)O)C(=O)O`, the Potency result in experiment [8] is “inactive”.

With `COC1C(OC(=O)/C=C/C=C/C=C/C=C/C(=O)O)CCC2(CO2)C1C1(C)OC1CC=C(C)C` (stereo unspecified), in [8], the Potency result was “inactive”.

For `COc1cc(C[C@H]2C(=O)OC[C@@H]2Cc2ccc(OC)c(OC)c2)ccc1O`, the Potency result in experiment [8] is “inactive”.

Take `C1CNCCN1`: the Potency result in experiment [8] is “inactive”.

In the case of `CCCOc1ccc2nc(NC(=O)OC)sc2c1`, in experiment [8], the Potency entry was “inactive”.

The values above are taken from PubChem BioAssay (NCATS).
